This is an account of results in ChEMBL document CHEMBL5724796, “Tm Shift (DSF) assay results for EUbOPEN Chemogenomics Library” (2024).

Conditions in all cases: Compound concentration 20.0 uM
Assay [1] addresses Tyrosine-protein kinase ABL1 (Homo sapiens) (UniProt P00519).
In assay [2] the target is Bromodomain-containing protein 4 (Homo sapiens) (UniProt O60885).
Assay [3] concerns the target Cyclin-dependent kinase 2 (Homo sapiens) (UniProt P24941).
Assay [4] deals with Casein kinase I isoform delta (Homo sapiens) (UniProt P48730).
Casein kinase I isoform delta (Homo sapiens), sequence (P48730 whole entry, looked up, canonical isoform): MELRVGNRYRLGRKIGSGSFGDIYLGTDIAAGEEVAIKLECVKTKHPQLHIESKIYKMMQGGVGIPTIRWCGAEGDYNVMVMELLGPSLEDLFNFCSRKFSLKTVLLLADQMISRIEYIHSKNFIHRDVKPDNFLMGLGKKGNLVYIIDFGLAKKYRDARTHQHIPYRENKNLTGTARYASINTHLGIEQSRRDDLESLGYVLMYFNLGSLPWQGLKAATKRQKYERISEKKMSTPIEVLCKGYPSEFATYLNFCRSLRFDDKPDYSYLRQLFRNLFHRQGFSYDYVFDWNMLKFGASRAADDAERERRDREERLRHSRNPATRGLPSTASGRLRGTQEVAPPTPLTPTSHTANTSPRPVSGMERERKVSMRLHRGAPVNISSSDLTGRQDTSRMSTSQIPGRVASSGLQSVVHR
Assay [5] concerns the target Glycogen synthase kinase-3 beta (Homo sapiens) (UniProt P49841).
For assay [6], the target named is Mitogen-activated protein kinase 1 (Homo sapiens) (UniProt P28482).
Mitogen-activated protein kinase 1 (Homo sapiens), sequence (P28482 whole entry): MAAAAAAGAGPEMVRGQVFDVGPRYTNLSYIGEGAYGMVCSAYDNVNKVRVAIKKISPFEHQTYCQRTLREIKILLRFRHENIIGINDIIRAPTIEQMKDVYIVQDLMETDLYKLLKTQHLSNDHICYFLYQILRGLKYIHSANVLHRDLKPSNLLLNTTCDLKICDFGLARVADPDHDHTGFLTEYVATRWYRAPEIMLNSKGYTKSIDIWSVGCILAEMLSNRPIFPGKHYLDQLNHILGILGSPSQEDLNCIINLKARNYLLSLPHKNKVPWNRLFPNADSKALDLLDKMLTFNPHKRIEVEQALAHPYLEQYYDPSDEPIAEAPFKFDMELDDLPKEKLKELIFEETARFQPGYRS
Assay [7] deals with T1, Aurora kinase A (Homo sapiens) (UniProt O14965).
T1 sequence (whole entry): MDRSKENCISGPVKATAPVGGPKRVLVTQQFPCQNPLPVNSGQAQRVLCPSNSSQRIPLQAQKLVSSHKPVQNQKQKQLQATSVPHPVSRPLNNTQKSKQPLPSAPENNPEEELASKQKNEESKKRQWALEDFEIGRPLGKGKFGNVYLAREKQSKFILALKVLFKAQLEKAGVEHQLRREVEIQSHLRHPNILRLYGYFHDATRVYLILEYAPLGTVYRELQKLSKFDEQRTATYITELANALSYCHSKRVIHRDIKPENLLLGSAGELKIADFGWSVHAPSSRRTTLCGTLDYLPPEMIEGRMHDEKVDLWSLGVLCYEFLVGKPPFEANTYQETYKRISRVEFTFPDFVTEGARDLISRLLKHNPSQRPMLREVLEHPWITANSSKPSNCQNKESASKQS

Assay [8] has as its target T2, Transcription intermediary factor 1-alpha (Homo sapiens) (UniProt O15164).
T2 sequence (whole entry): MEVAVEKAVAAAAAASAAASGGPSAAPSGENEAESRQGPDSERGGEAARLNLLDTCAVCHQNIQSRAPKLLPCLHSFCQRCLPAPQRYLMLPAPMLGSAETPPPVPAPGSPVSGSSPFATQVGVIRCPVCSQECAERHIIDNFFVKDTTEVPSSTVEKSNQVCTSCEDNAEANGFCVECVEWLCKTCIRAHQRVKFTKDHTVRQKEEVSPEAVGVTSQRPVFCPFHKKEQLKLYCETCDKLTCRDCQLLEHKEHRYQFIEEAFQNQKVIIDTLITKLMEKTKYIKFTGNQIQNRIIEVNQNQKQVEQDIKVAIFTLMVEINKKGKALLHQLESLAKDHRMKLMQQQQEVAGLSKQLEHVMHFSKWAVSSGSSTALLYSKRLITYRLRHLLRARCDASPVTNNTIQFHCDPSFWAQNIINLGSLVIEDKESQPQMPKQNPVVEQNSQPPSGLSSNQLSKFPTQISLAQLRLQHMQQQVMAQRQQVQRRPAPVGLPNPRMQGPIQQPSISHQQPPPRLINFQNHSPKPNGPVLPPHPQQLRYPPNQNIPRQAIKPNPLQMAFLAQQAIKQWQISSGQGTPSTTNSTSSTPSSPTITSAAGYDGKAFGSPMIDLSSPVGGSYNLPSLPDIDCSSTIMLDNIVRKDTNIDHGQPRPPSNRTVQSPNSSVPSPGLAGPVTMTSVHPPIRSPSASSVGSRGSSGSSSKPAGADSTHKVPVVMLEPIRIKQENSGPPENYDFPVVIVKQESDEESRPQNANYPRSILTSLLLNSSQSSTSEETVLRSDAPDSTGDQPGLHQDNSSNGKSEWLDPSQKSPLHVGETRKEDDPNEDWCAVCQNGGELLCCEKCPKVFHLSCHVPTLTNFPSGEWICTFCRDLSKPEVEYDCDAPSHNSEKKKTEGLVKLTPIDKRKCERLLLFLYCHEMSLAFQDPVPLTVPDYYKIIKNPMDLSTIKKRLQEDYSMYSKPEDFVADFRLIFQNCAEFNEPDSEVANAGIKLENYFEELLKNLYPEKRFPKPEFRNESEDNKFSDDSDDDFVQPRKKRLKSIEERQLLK

Tyrosine-protein kinase ABL1 (Homo sapiens), sequence (P00519 whole entry): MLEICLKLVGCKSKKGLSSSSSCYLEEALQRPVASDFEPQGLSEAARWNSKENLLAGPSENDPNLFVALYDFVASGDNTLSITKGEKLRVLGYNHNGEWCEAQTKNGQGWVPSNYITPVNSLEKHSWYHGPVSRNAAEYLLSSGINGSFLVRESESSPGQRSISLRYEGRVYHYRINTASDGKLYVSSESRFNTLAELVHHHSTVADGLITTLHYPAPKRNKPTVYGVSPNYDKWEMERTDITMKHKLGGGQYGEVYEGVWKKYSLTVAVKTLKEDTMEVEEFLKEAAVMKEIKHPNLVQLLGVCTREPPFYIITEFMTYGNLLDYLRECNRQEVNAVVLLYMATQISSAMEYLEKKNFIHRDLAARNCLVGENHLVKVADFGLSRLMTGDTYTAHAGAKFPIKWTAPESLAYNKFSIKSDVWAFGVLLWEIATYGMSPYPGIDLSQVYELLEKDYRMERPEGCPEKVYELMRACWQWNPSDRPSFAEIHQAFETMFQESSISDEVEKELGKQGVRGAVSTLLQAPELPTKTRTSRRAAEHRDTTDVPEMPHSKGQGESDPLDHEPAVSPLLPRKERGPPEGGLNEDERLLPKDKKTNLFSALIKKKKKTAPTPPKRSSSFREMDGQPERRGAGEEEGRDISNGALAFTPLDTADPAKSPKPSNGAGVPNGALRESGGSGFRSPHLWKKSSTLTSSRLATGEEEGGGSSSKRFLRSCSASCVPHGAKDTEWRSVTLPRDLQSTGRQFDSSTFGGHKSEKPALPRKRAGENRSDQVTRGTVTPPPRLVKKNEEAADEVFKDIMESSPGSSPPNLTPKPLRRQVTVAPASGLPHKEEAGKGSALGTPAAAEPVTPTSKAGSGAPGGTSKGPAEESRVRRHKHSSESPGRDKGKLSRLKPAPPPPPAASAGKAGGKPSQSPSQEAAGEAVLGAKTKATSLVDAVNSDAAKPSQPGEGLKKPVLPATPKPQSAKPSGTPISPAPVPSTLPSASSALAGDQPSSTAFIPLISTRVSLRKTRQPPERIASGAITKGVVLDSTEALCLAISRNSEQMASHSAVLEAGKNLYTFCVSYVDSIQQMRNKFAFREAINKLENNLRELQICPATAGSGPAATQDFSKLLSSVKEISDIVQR
Glycogen synthase kinase-3 beta (Homo sapiens), sequence (P49841 whole entry, looked up): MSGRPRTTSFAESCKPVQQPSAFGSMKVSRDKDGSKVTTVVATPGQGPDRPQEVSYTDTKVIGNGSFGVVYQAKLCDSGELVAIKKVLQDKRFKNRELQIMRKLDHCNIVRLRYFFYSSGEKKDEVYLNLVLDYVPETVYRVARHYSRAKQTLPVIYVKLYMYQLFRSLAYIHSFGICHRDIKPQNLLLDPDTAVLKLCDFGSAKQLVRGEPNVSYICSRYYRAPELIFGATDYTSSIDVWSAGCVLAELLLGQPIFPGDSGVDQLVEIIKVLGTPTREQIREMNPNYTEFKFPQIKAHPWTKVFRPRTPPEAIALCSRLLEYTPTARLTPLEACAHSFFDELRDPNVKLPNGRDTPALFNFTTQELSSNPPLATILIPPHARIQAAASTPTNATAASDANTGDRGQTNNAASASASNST

In the case of `CCCn1/c(=N/C(=O)c2cccc(C(N)=O)c2)[nH]c2ccccc21`, the thermal shift (ΔTm) (commonly the change in melting temperature against a reference sample) was 1.41 °C in assay [1]; -1.51 °C in assay [2]; 0.06 °C in assay [3]; 0.95 °C in assay [4]; -0.17 °C in assay [5]; -1.41 °C in assay [6]. In addition, the ΔTm is -0.08 °C in assay [7] and -0.27 °C in assay [8].

Take `NC(=O)c1ccc(Oc2ccc(C(N)=O)cc2)cc1`: the shift in melting temperature (ΔTm) in assay [1] is 0.24 °C; in assay [2] it was -0.98 °C; in assay [3], -0.07 °C; in assay [4] it was 0.22 °C; in assay [5], 0.02 °C; in assay [6], 0.14 °C. Besides, the thermal shift (ΔTm) in assay [7] is -1.15 °C; in assay [8] it was -0.86 °C.

Take `CC(=O)Nc1ccc(C(=O)Nc2ccc(F)cc2N)cc1`: the ΔTm in assay [1] is 2.43 °C; in assay [2] it was -2.84 °C; in assay [3], -0.66 °C; in assay [4] it was 0.17 °C; in assay [5] it was -3.79 °C; in assay [6] it was -0.66 °C. Further, the ΔTm is -2.46 °C in assay [7] and -0.15 °C in assay [8].

For `Cc1cc(/N=N/c2ccc(S(=O)(=O)NC3CCCC3)cc2)c(N)cc1O`, the ΔTm in assay [1] was 0.4 °C; in assay [2] it was 7.29 °C; in assay [3], 4.93 °C; in assay [4], 1.1 °C; in assay [5], 4.28 °C; in assay [6] it was 2.73 °C. Also, the thermal shift (ΔTm) in assay [7] came out at 0.42 °C; in assay [8], 2.48 °C.

Turning to `Cc1nc2ccccn2c1C(=O)CN1CCN(c2ccc(F)cn2)CC1`, the ΔTm in assay [1] was -0.05 °C; in assay [2], 0.87 °C; in assay [3], 0.63 °C; in assay [4] it was -0.29 °C; in assay [5], -0.25 °C; in assay [6] it was 0.11 °C. Besides, the ΔTm in assay [7] is -1.47 °C; in assay [8] it was 0.7 °C.

Regarding `CC(C)CCn1c(CN2CCN(C(=O)C3CC3)CC2)nc2c1c(=O)n(C)c(=O)n2C`, the thermal shift (ΔTm) in assay [1] was 0.68 °C; in assay [2], -2.93 °C; in assay [3] it was 0.17 °C; in assay [4], -0.39 °C; in assay [5], -0.45 °C; in assay [6], 0.11 °C. In addition, the thermal shift (ΔTm) in assay [7] is -2.45 °C; in assay [8], 0.08 °C.

As to `CNC(=O)c1cnc(N2CCC[C@H](N)C2)nc1Nc1cc(C(C)C)nc(C(C)C)c1`, the ΔTm in assay [1] is 0.5 °C; in assay [2] it was -1.65 °C; in assay [3] it was 0.07 °C; in assay [4] it was 1.75 °C; in assay [5] it was -0.33 °C; in assay [6] it was 0.06 °C. Also, the ΔTm in assay [7] is -0.12 °C; in assay [8] it was -1 °C.

Consider `Nc1ccc(-c2cccs2)cc1NC(=O)c1ccc(NC=O)cc1`, for which the thermal shift (ΔTm) in assay [1] is 0.87 °C; in assay [2] it was 2.75 °C; in assay [3] it was 1.18 °C; in assay [4], -0.53 °C; in assay [5] it was -0.36 °C; in assay [6], 0.54 °C. The thermal shift (ΔTm) in assay [7] was 0.14 °C; in assay [8] it was 1.27 °C.

Consider `COc1cc(Nc2ncc(F)c(Nc3ccc4c(n3)N(COP(=O)(O)O)C(=O)C(C)(C)O4)n2)cc(OC)c1OC`, for which the ΔTm was 2.78 °C in assay [1]; 0.11 °C in assay [2]; 5.51 °C in assay [3]; 0.24 °C in assay [4]; -0.66 °C in assay [5]; -0.75 °C in assay [6]. In addition, the ΔTm in assay [7] was 13.3 °C; in assay [8] it was -1.96 °C.

As to `COc1ccc(-n2c(SCCCN3C(=O)c4cccc5cccc(c45)C3=O)nnc2-c2ccncc2)cc1`, the ΔTm is 0.68 °C in assay [1]; -3.3 °C in assay [2]; -0.02 °C in assay [3]; 0.26 °C in assay [4]; -0.45 °C in assay [5]; 0.07 °C in assay [6]. Moreover, the ΔTm in assay [7] was -1.38 °C; in assay [8] it was 0.1 °C.

On to `COc1cc(-c2cn(C)c(=O)c3cnccc23)cc(OC)c1CN(C)C`, for which the ΔTm in assay [1] is 0.4 °C; in assay [2], -1.71 °C; in assay [3], 0.82 °C; in assay [4] it was -0.03 °C; in assay [5], 0.26 °C; in assay [6], 0.18 °C. Moreover, the ΔTm in assay [7] is -1.01 °C; in assay [8], 0.87 °C.

`Cc1cc(Cl)cc(-c2c3sc(CN4C(=O)C5C(C4=O)C5(C)C)cc3nn2C)c1OC1CCNCC1` (stereo unspecified): the ΔTm in assay [1] was 0.34 °C; in assay [2] it was -5.5 °C; in assay [3], 0.13 °C; in assay [4], -0.45 °C; in assay [5], -0.24 °C; in assay [6], -0.05 °C. Besides, the ΔTm in assay [7] is -2.64 °C; in assay [8], -1.23 °C.
